Bioassay records: PubChem BioAssay, National Center for Advancing Translational Sciences (NCATS)
Nrf2 ARE act: qHTS of Nrf2 Activators. Potency, µM (top dose mostly 46.1 µM), for the others: top-dose activation, actives largely listed as activators. AID 624171, 2012. AREc32 ARE-luciferase reporter (MCF7-derived line), luminescence, 24 h. actives 0.31% (n = 410,000); note: potency is the fitted concentration of half-maximal effect; % of control where 0% means no effect; nearly all actives have a fitted effect of over 65% in size
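Nrf2 activation is followed as ARE-luciferase induction in the AREc32 line after one day of compound treatment; luminescence is read with Steady-Glo.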
miR-21 reporter: qHTS Assay for Modulators of miRNAs and/orActivators of miR-21; HeLa miR-21 FLuc reporter, luciferase, 48 h; 340,000 tested, under 10 active; Potency, µM (series often up to 38.3 µM), without a hit: at the highest dose activity change, positive = activation, actives largely listed as activators; AID 2288, 2010;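 note: % of control where 0% means no effect; miR-21 action dims this reporter so a rising signal means less miR-21 action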
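Using DMEM plus 10% FBS, HeLa miR-21-FLuc cells are incubated with test compounds (final up to about 40uM) for 48 hours; firefly luciferase signal is then imaged following reagent-mediated lysis.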
Nrf2 block: Nrf2 qHTS screen for inhibitors | A549 ARE-Fluc reporter, luciferase luminescence, 18-24 h | Potency, µM (doses to about 46 µM), inactives show at the highest dose activity change, negative = inhibition, usual class: inhibitors | actives 2.1% (n = 360,000); note: potency is the fitted concentration of half-maximal effect; % is set by controls: 0 for no effect and ±100 for the full control effect; nearly all actives have a fitted effect of over 60% in size
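Reporter: ARE-Fluc in A549. Exposure: 18-24 h, 37 °C, 5% CO2, 5% FBS OPTI-MEM. Readouts: fluorescent cytotoxicity (CellTiter-Fluor), then luminescent Nrf2 signal after BugLite.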
IL-2 act: qHTS of IL-2 Activators; activation, % (series mostly up to about 46 µM); IL-2 activation reporter assay, cell-based qHTS; stimulated with anti-CD3/CD4/CD28 beads; in transgenic mouse T cells; actives 0.065% (n = 360,000); in the data active = activation above about 50%; inconclusive = mostly about 30% to 49%; note: 0% is about no effect
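Unstimulated transgenic mouse T cells; 60-min compound exposure; bead-based TCR/CD4/CD28 stimulation; 18 h culture, 37 degrees C; dual fluorescence (EGFP, DsRed) plate cytometry.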
A549 viability: Nrf2 qHTS screen for inhibitors: counterscreen for cytotoxicity; A549 ARE-Fluc cells, CellTiter-Fluor viability, 18-24 h; Potency, µM (doses to about 46 µM), inactives show top-dose activity change, negative = cytotoxicity, most hits filed as inhibitors; actives 0.16% (n = 390,000); note: potency is the fitted concentration of half-maximal effect; % is set by controls: 0 for no effect and ±100 for the full control effect
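A549 ARE-Fluc cells in 5% FBS OPTI-MEM, 5000 cells/well, rested 2 h then exposed to compounds in concentration-response for 18-24 h at 37 °C. Viability by CellTiter-Fluor fluorescence (Ex 405/Em 525) after 30 min; luciferase luminescence (BugLite, 15 min, RT) read afterwards.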
ClpP mod: qHTS Assay for Activators of ClpP; purified B. subtilis ClpP, FRET peptide cleavage, 20 min; Potency, µM (top dose mostly 57.5 µM), without a hit: top-dose activity change, negative = active; actives 1.9% (n = 340,000); AID 651965, 2013; active = well fitted falling curve with a large enough effect; inconclusive = small, poorly fitted or top-dose-only effect; inactive = no such curve, though single readings can be large or run the other way; note: potency is the fitted concentration of half-maximal effect; the source files actives as falling curves though it sought activators and does not explain the sign; nearly all actives have a fitted effect of over 65% in size
Target sequence (P80244 whole entry, looked up): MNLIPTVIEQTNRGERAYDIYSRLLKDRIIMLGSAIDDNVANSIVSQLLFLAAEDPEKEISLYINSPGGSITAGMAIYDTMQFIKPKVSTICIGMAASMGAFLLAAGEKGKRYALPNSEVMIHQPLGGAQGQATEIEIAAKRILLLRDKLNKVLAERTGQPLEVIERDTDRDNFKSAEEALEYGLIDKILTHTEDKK
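Buffer: 100 mM Tris/HCl pH8, 100 mM KCl, 0.05% low protease BSA, 2.5% glycerol, 0.01% Tween-20. ClpP 10 microg/mL final; 20 min RT; delta FRET normalized to ADEP and DMSO controls.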
Active calls of the source: *; u = inconclusive; x = not tested or not shown; [ ] = remark or other dose. An excerpt weighted towards active compounds, which were near 3.7% of everything screened. Unless noted, calls come from the whole dose curve; as a rule, active = well fitted curve in the direction sought with a large enough effect; inconclusive = small, poorly fitted or top-dose-only effect, or another doubt; inactive = no such curve, though single readings can be large; an effect the other way counts as inactive or inconclusive.

SMILES | Nrf2 ARE act | miR-21 reporter | Nrf2 block | IL-2 act | A549 viability | ClpP mod
COc1ccc(-c2cc3ccccc3n2CC(O)CN2CCC(C)CC2)cc1 (stereo unspecified) | 2.5% | 12.1% | u | -4.9 | 17.3% | 4.1%
Cc1nn2c(-c3ccccc3)nnc2c2ccccc12 | 3.98µM* | -53.6% | u | -2.4 | -2.1% | -1.8%
C/C(=N\NC(=O)Cn1c(C)nc2ccccc21)c1cccs1 | 2.3% | 3.2% | 16.4µM* | -0.1 | -9.9% | 1.7%
COc1ccccc1N=Nc1nc(-c2ccccc2)c(-c2ccccc2)[nH]1 | 3.7% | -1.3% | 18.4µM* | -2.4 | u | 1.1%
CN1CCN(C(=O)Cn2c(-c3cccs3)cc3cc(Cl)ccc32)CC1 | 17.0% | -2.1% | 5.8% | x | 1.0% | 31.6µM*
COc1ccc(NC(=O)CC(C)S(=O)(=O)c2cc3c(cc2C)NC(=O)CO3)cc1OC (stereo unspecified) | -0.8% | 3.2% | 14.1% | x | 8.4% | -1.0%
COc1ccc(NC(=O)COc2ccccc2C(N)=O)cc1S(=O)(=O)N1CCCCC1 | -0.7% | x | x | 1.2 | x | -1.2%
CCOC(=O)c1c(-c2ccc(-c3ccccc3)cc2)csc1NC(=O)c1cccc(N2C(=O)CCC2=O)c1 | -0.3% | 1.8% | 3.3% | -1.8 | 7.6% | 15.8µM*
CCOC(=O)c1nn(-c2ccc(Cl)cc2)c2nc(-c3ccc(C)cc3)c(C#N)c(=O)n12 | 0.2% | -2.6% | -19.7% | 0.0 | 1.0% | 25.1µM*
CCCCCCNC(=O)Cc1c(O)c2ccccc2[nH]c1=O | -0.3% | 2.3% | -9.3% | -0.8 | -2.5% | 28.2µM*
CC(=O)N1c2ccc(S(=O)(=O)NCC3CCC(C(=O)Nc4ccc(C)cc4)CC3)cc2CC1C (stereo unspecified) | -1.0% | 24.2% | u | x | -13.8% | 0.9%
COc1ccc(CCNc2ncnc3c2nnn3C)cc1OC | -0.7% | -2.1% | x | x | -5.4% | 0.8%
O=S(=O)(NCc1nc2cccnc2n1Cc1ccc(F)cc1)c1ccc(Cl)s1 | -0.3% | 0.0% | x | x | 0.6% | -2.4%
CCC(=O)NC(c1cccc([N+](=O)[O-])c1)c1c(OC(C)=O)ccc2ccccc12 (stereo unspecified) | 0.6% | -3.2% | u | -0.6 | -8.4% | 28.2µM*
COc1ccc(-c2cc(C(C)=O)c(C)n2CCC(=O)NCc2ccc(F)cc2)cc1 | 12.2% | -2.4% | x | x | 1.5% | 1.6%
Cc1ccc(-n2c3nc(=O)[nH]c(=O)c-3cc3c(C)nn(-c4ccccc4)c32)cc1Cl | -0.3% | -7.8% | 20.7% | x | -2.5% | 4.0%
Cc1[nH]n2c(=O)cc(-c3ccccc3Cl)nc2c1-c1ccccc1 | -0.9% | -0.2% | 18.4µM* | x | -18.0% | -18.1%
Cc1ccc(C)c(NC(=O)c2cc(S(=O)(=O)N3CCCCCC3)ccc2F)c1 | 0.3% | -8.0% | x | x | 2.3% | -0.6%
O=C(Nc1ccccc1-c1nnc(SCc2ccccc2Cl)o1)c1ccccc1 | -0.5% | -2.4% | -9.8% | -4.1 | -16.0% | 20µM*
CCOC(=O)c1c(NC(=O)c2c(Br)cnn2C)c(C#N)nn1-c1ccccc1 | 1.1% | 26.4% | 18.4µM* | 1.5 | -13.5% | -16.5%
O=C(COc1ccccc1Cl)Nc1ccc(Cl)c(-c2nc3ccccc3o2)c1 | 0.3% | -6.8% | u | x | -19.8% | -4.8%
CC1(C(=O)Nc2cccc(Br)c2)Cc2ccccc2C(=O)O1 (stereo unspecified) | 2.9% | 1.1% | 2.1% | x | 0.3% | 1.4%
O=C(Nc1ccccc1)c1ccc(F)c(S(=O)(=O)N2CCOCC2)c1 | 0.3% | 5.5% | 14.9% | -2.9 | -1.9% | -1.3%
COc1cc(NC(=O)N2CCC(CN3CCCC3)CC2)cc(OC)c1OC | -0.2% | 0.2% | 17.8% | x | 22.8% | -4.3%
O=C(Cc1ccccc1)Nc1sc2c(c1C(=O)Nc1cccc(Cl)c1)CCCC2 | x | x | 0.2% | x | 4.5% | x
SMILES | Nrf2 ARE act | miR-21 reporter | Nrf2 block | IL-2 act | A549 viability | ClpP mod
COc1ccc(-n2cnc3c(sc4nccc(N(C)C)c43)c2=O)cc1 | -0.9% | 8.8% | -15.4% | 0.9 | -11.0% | 14.1µM*
CCc1ccc(C(=O)Nc2ccc(OC)c(S(=O)(=O)N3CCCCC3)c2)cc1 | 5.9% | x | 7.31µM* | 1.0 | -11.3% | -2.5%
O=C(NCc1ccccc1)c1nc(S(=O)(=O)Cc2ccc(F)cc2)ncc1Cl | -5.9% | u | 25.9µM* | x | u | -7.8%
COc1cccc(-n2cc(C(=O)Nc3ccccc3C(N)=O)c3ccccc3c2=O)c1 | 11.6% | -17.5% | -11.6% | x | -11.0% | -5.5%
COc1ccc(CCNC(=S)N2CCC(C(=O)c3ccc(F)cc3)CC2)cc1OC | 5.9% | 26.9% | 16.4µM* | -0.7 | 0.6% | 2.7%
COc1ccc(-c2c3c(=O)n(C)c(=O)n(C)c3cn2C2CCCCC2)cc1 | 2.4% | -22.9% | u | -0.8 | -12.6% | 15.8µM*
COc1ccc(NC(=O)NC2COc3ccccc3C2)c(OC)c1 (stereo unspecified) | 0.6% | -0.8% | x | x | 0.6% | 0.9%
O=S(=O)(NCCc1cn2ccsc2n1)c1ccc(Cl)cc1 | 2.3% | -5.0% | x | x | 6.8% | -1.7%
COc1ccc(-c2nnn(CC(=O)N3CCN(c4ccc(F)cc4)CC3)n2)cc1 | 0.0% | 5.9% | 11.4% | 0.8 | 2.3% | -0.9%
CCOc1cc2c(C#N)c(N3CCOCC3)nc(N)c2c(N)n1 | 0.2% | -35.2% | -4.6% | 0.1 | 0.7% | 31.6µM*
O=C(O)Cn1c(-c2cccs2)cc2cc(Cl)ccc21 | 0.6% | -3.8% | -6.7% | x | -1.9% | 4.7%
O=C(Nc1nnc(SCc2ccc(F)cc2)s1)C1Cc2ccccc2CN1C(=O)c1ccco1 (stereo unspecified) | 3.9% | -11.5% | 16.4µM* | -0.7 | u | -2.1%
Cc1ccc(CNC(=O)c2cc3c(s2)-c2ccc(Cl)cc2SC3)cc1 | -0.1% | 0.9% | u | x | 2.2% | 4.3%
CCOCCCNc1ncnc2onc(C)c12 | -0.4% | 0.1% | 23.9% | x | -4.0% | 0.2%
N#Cc1c2c(c(NCCCN3CCOCC3)n3c1nc1ccccc13)CCC2 | 1.0% | 0.9% | -15.2% | -1.0 | -20.0% | 31.6µM*
Cc1cccc(CNC(=O)c2ccc(C)c(-n3c(C)nc4cccnc43)c2)c1 | 0.0% | -1.6% | -23.4% | x | 13.7% | -16.2%
FC(F)(F)c1cnc(NNC(=S)Nc2ccc(Cl)cc2)c(Cl)c1 | 10.3% | u | 11.6µM* | -3.0 | u | 0.8%
